Where a name gives a salt, the structure may show the parent alone.
Test system: Saccharomyces cerevisiae BY4741 SeMeCo community
Assay: z-score of subpopulation abundance vs DMSO median, subpopulation auxotrophic for LM; higher = larger share of this subpopulation than in DMSO controls
Conditions: 10 µM; 24 h; SM minimal medium; subpopulation (auxotrophy): LM
Experimental: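 Fluorescent four-plasmid SeMeCo (self-establishing metabolically cooperating S. cerevisiae BY4741 community; plasmids pH-mRuby2, pL-mWasabi, pU-eCFP, pM-TagRFP657) was grown 24 h in minimal SM medium with each Selleck FDA-approved drug at 10 µM in 384-well plates. Cells were fixed and imaged by high-content confocal microscopy. For each auxotrophic subpopulation (and the prototroph), a z-score gives the deviation from the DMSO vehicle-control population median.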

Compared with `CN[C@@H]1[C@H](O[C@H]2[C@H](O[C@H]3[C@H](O)[C@@H](O)[C@H](NC(=N)N)[C@@H](O)[C@@H]3NC(=N)N)O[C@@H](C)[C@]2(O)CO)O[C@@H](CO)[C@H](O)[C@H]1O` [Dihydrostreptomycin sulfate], `OCc1ccccc1O[C@@H]1O[C@H](CO)[C@@H](O)[C@H](O)[C@H]1O` [Salicin] is higher in “z-score of subpopulation abundance” value: -0.32 for the first, 0.72 for the second.

First: CN1CCC[C@@H]1Cc1c[nH]c2ccc(CCS(=O)(=O)c3ccccc3)cc12 [Eletriptan HBr]
Second: NC(=O)C(c1ccccc1)(c1ccccc1)[C@@H]1CCN(CCc2ccc3c(c2)CCO3)C1 [Darifenacin HBr]
The “z-score of subpopulation abundance” value of the first is higher: 0.75 for the first, -0.2 for the second.

First: CCOC(=O)C1=C(COCCN)NC(C)=C(C(=O)OC)C1c1ccccc1Cl (stereo not given) [Amlodipine]
Second: COCC(=O)Nc1cc(Sc2ccccc2)ccc1N=C(NC(=O)OC)NC(=O)OC [Febantel]
The “z-score of subpopulation abundance” value of the first is higher: 8.35 for the first, 0.89 for the second.

Compared with `Cc1c(OCC(F)(F)F)ccnc1C[S@@+]([O-])c1nc2ccccc2[nH]1` [Dexlansoprazole], `Cc1cc2c(s1)Nc1ccccc1N=C2N1CCN(C)CC1` [Olanzapine] is lower in “z-score of subpopulation abundance” value: 1.28 for the first, 0.65 for the second.

Compared with `CC(C)(C)C(=O)OCOC(=O)[C@@H]1N2C(=O)[C@@H](/N=C/N3CCCCCC3)[C@H]2SC1(C)C` [Pivmecillinam hydrochloride], `C#C[C@]1(OC(C)=O)CC[C@H]2[C@@H]3CCC4=C[C@@H](OC(C)=O)CC[C@@H]4[C@H]3CC[C@@]21C` [Ethynodiol diacetate] is higher in “z-score of subpopulation abundance” value: -0.18 for the first, 0.57 for the second.

Going from `Oc1c(Cl)cc(Cl)c2cccnc12` [Chloroxine] to `CN[C@H]1CC[C@@H](c2ccc(Cl)c(Cl)c2)c2ccccc21` [Sertraline HCl], the “z-score of subpopulation abundance” value falls from 10.6 to -0.97.

Compared with `Fc1ccc([C@@H]2CCNC[C@H]2COc2ccc3c(c2)OCO3)cc1` [Paroxetine mesylate], `CC[C@@H]([C@H](C)O)n1ncn(-c2ccc(N3CCN(c4ccc(OC[C@@H]5CO[C@@](Cn6cncn6)(c6ccc(F)cc6F)C5)cc4)CC3)cc2)c1=O` [Posaconazole] is higher in “z-score of subpopulation abundance” value: -0.87 for the first, 4.46 for the second.

First: C[C@H]1COc2c(N3CCN(C)CC3)c(F)cc3c(=O)c(C(=O)O)cn1c23 [Levofloxacin]
Second: CCN1CCN(c2cc3c(cc2F)c(=O)c(C(=O)O)cn3C2CC2)CC1 [Enrofloxacin]
The “z-score of subpopulation abundance” value of the first is lower: -0.53 for the first, 0.01 for the second.

First: OCCN(CCO)c1nc(N2CCCCC2)c2nc(N(CCO)CCO)nc(N3CCCCC3)c2n1 [Dipyridamole]
Second: COCCCN1CCC(NC(=O)c2cc(Cl)c(N)c3c2OCC3)CC1 [Prucalopride Succinate]
The “z-score of subpopulation abundance” value of the first is higher: 10.9 for the first, -0.18 for the second.

Compared with `CCCCOc1cc(C(=O)OCCN(CC)CC)ccc1N` [Oxybuprocaine HCl], `CCN(CC)CCNC(=O)c1cc(Cl)c(N)cc1OC` [Metoclopramide HCl] is higher in “z-score of subpopulation abundance” value: 0.31 for the first, 0.33 for the second.

First: O=C1CN(/N=C/c2ccc(-c3ccc([N+](=O)[O-])cc3)o2)C(=O)N1 [Dantrolene sodium hemiheptahydrate]
Second: CSCC1CN(/N=C/c2ccc([N+](=O)[O-])o2)C(=O)O1 (stereo not given) [Nifuratel]
The “z-score of subpopulation abundance” value of the first is lower: 1.95 for the first, 3.06 for the second.

First: CNCCCC1c2ccccc2C=Cc2ccccc21 [Protriptyline hydrochloride]
Second: CN1CCC(=C2c3ccccc3C=Cc3ccccc32)CC1 [Cyproheptadine hydrochloride]
The “z-score of subpopulation abundance” value of the first is lower: -0.93 for the first, -0.35 for the second.

First: Nc1ccc2cc3ccc(N)cc3nc2c1 [Proflavine]
Second: O=c1ccc2cc(O)c(O)cc2o1 [Esculetin]
The “z-score of subpopulation abundance” value of the first is lower: -5.35 for the first, 3.28 for the second.

Compared with `CO/N=C(\C(=O)N[C@@H]1C(=O)N2C(C(=O)O)=CCS[C@H]12)c1csc(N)n1` [Ceftizoxime], `O=C1C(N(CO)C(=O)NCO)N(CO)C(=O)N1CO` (stereo not given) [Diazolidinyl urea] is lower in “z-score of subpopulation abundance” value: -0.02 for the first, -0.49 for the second.

Going from `CCCCCCCCN=C(N)NC(N)=NCc1ccc(Cl)c(Cl)c1` [Olanexidine Hydrochloride semihydrate] to `N=C(N)NC(=O)c1nc(Cl)c(N)nc1N` [Amiloride HCl], the “z-score of subpopulation abundance” value rises from -0.77 to 3.94.

First: COc1cccc(CCc2ccccc2OCC(CN(C)C)OC(=O)CCC(=O)O)c1 (stereo not given) [Sarpogrelate hydrochloride]
Second: Nc1c(CC(=O)O)cccc1C(=O)c1ccccc1 [Amfenac Sodium Monohydrate]
The “z-score of subpopulation abundance” value of the first is lower: -0.29 for the first, 0.25 for the second.

Compared with `CCCN[C@H]1CCc2nc(N)sc2C1` [Pramipexole dihydrochloride], `Nc1nc2ccc(OC(F)(F)F)cc2s1` [Riluzole] is higher in “z-score of subpopulation abundance” value: -0.39 for the first, 0.35 for the second.

First: C[C@@H](c1nc(-c2ccc(C#N)cc2)cs1)[C@](O)(Cn1cncn1)c1cc(F)ccc1F [Isavuconazole]
Second: CN1CCOC(c2ccccc2)c2ccccc2C1 (stereo not given) [Nefopam HCl]
The “z-score of subpopulation abundance” value of the first is higher: 1.61 for the first, -0.2 for the second.

Going from `NC12CC3CC(CC(C3)C1)C2` [Amantadine HCl] to `CN1C(C(=O)Nc2ccccn2)=C(O)c2sc(Cl)cc2S1(=O)=O` [Lornoxicam], the “z-score of subpopulation abundance” value rises from -0.26 to -0.22.

Going from `Cc1cccc(Nc2ccccc2C(=O)O)c1C` [Mefenamic Acid] to `CC(=O)C1C(=O)C=C(C)OC1=O` (stereo not given) [Sodium dehydroacetate], the “z-score of subpopulation abundance” value rises from 0.12 to 0.56.

Reference: the supplement of paper PMC8975748
